{"source": "the supplement of paper PMC8728848", "binders": {"B1": {"name": "PkBDPgamma (Plasmodium knowlesi) (protein)", "chain": "SAINQIFLQNNVMDKCNDKRKRGERDWDCPTEKDVCIPDRRYQLCMMEITNLVDTDTHFHSDIIFRKSYSRRRLIYDVGGRGDLLLKKYNNVYSEDLCKDIKWSLQDFGDIIMGTDMEGIGYSLVVQNNLRSIFGTGTSAELDRKKWWNDHKKDIWKAMILSVKEKNRYSAWNCKEDVQIKVEPQIYRWIREWGRDYMSEFREQRRKLNEKCEDKLYYSTMLICTLPPCNNACKSYDEWITGKKKQWDVLSTKFSSVKKAQKIETENIARAYDILKQELNGFNEVTFENEINKRDKLYNYFCVCIVQEARKNTQENVKNVGSGVESKAPSSNPINEAVKSSSGEGKVQEDSAHRSVNEGEGKSSTNEADPGSQPGAAASGGGSGGGTGGGVDLAPQMLRELQETNAALQDVRELLRQQVKEITFLKNTVMECDACGGPLDRNLPPLAPLGPTGGWSHPQFEK"}}, "experiment_in_all_cases": "glycan array binding signal (z-score within array); higher = stronger binding", "conditions_in_all_cases": "glycan notation: IUPAC condensed, linker removed", "key": {"[1]": {"biological_target": "GalNAc(b1-4)Gal(b1-4)Glc", "how_it_was_run": "(§1)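 Glycan array data were curated from 3228 arrays in the Consortium for Functional Glycomics database and kept only where the protein sequence was available. Glycan names were converted to IUPAC-condensed notation, and columns mapping to the same glycan were averaged. The binding signal is a within-array Z-score, averaged across arrays of the same protein sequence at different concentrations or buffers and across linkers. Negative Z-scores can be read as non-binding.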"}, "[2]": {"biological_target": "GalNAc(b1-4)GlcNAc", "how_it_was_run": "as §1"}, "[3]": {"biological_target": "Glc(a1-6)Glc(a1-6)Glc(a1-6)Glc", "how_it_was_run": "as §1"}, "[4]": {"biological_target": "GlcNAc(b1-2)Gal(b1-3)GalNAc", "how_it_was_run": "as §1"}, "[5]": {"biological_target": "GlcNAc(b1-3)Gal(b1-4)GlcNAc(b1-3)Gal(b1-4)GlcNAc(b1-3)Gal(b1-4)GlcNAc(b1-2)Man(a1-3)[GlcNAc(b1-3)Gal(b1-4)GlcNAc(b1-3)Gal(b1-4)GlcNAc(b1-3)Gal(b1-4)GlcNAc(b1-2)Man(a1-6)]Man(b1-4)GlcNAc(b1-4)[Fuc(a1-6)]GlcNAc", "how_it_was_run": "as §1"}, "[6]": {"biological_target": "GlcNAc(b1-3)Gal(b1-4)GlcNAc(b1-3)Gal(b1-4)GlcNAc(b1-3)Gal(b1-4)GlcNAc(b1-2)[GlcNAc(b1-3)Gal(b1-4)GlcNAc(b1-3)Gal(b1-4)GlcNAc(b1-3)Gal(b1-4)GlcNAc(b1-6)]Man(a1-6)[GlcNAc(b1-3)Gal(b1-4)GlcNAc(b1-3)Gal(b1-4)GlcNAc(b1-3)Gal(b1-4)GlcNAc(b1-2)Man(a1-3)]Man(b1-4)GlcNAc(b1-4)[Fuc(a1-6)]GlcNAc", "how_it_was_run": "as §1"}, "[7]": {"biological_target": "GlcNAc(b1-3)Gal(b1-4)GlcNAc(b1-3)Gal(b1-4)GlcNAc(b1-3)Gal(b1-4)GlcNAc(b1-3)Gal(b1-4)GlcNAc(b1-2)[GlcNAc(b1-3)Gal(b1-4)GlcNAc(b1-3)Gal(b1-4)GlcNAc(b1-3)Gal(b1-4)GlcNAc(b1-3)Gal(b1-4)GlcNAc(b1-6)]Man(a1-6)[GlcNAc(b1-3)Gal(b1-4)GlcNAc(b1-3)Gal(b1-4)GlcNAc(b1-3)Gal(b1-4)GlcNAc(b1-3)Gal(b1-4)GlcNAc(b1-2)Man(a1-3)]Man(b1-4)GlcNAc(b1-4)[Fuc(a1-6)]GlcNAc", "how_it_was_run": "as §1"}, "[8]": {"biological_target": "GlcNAc(b1-3)GalNAc", "how_it_was_run": "as §1"}, "[9]": {"biological_target": "GlcNAc(b1-3)Man", "how_it_was_run": "as §1"}, "[10]": {"biological_target": "GlcNAc(b1-3)[GlcNAc(b1-6)]GalNAc", "how_it_was_run": "as §1"}, "[11]": {"biological_target": "GlcNAc(b1-4)GlcNAc(b1-4)GlcNAc(b1-4)GlcNAc(b1-4)GlcNAc(b1-4)GlcNAc", "how_it_was_run": "as §1"}, "[12]": {"biological_target": "Kdn(a2-3)Gal(b1-3)GlcNAc", "how_it_was_run": "as §1"}, "[13]": {"biological_target": "Man(a1-2)Man(a1-3)Man", "how_it_was_run": "as §1"}, "[14]": {"biological_target": "Neu5Ac(a2-3)Gal(b1-4)GlcNAc(b1-2)Man(a1-3)[Neu5Ac(a2-3)Gal(b1-4)GlcNAc(b1-2)Man(a1-6)]Man(b1-4)GlcNAc(b1-4)GlcNAc", "how_it_was_run": "as §1"}, "[15]": {"biological_target": "Neu5Ac(a2-3)Gal(b1-4)GlcNAc(b1-3)Gal(b1-3)GlcNAc", "how_it_was_run": "as §1"}, "[16]": {"biological_target": "Neu5Ac(a2-3)Gal(b1-4)GlcNAc(b1-3)Gal(b1-4)GlcNAc", "how_it_was_run": "as §1"}, "[17]": {"biological_target": "Neu5Ac(a2-3)Gal(b1-4)GlcNAc(b1-3)GalNAc", "how_it_was_run": "as §1"}, "[18]": {"biological_target": "Neu5Ac(a2-3)Gal(b1-4)[Fuc(a1-3)]GlcNAc(b1-6)[Gal(b1-3)]GalNAc", "how_it_was_run": "as §1"}, "[19]": {"biological_target": "Neu5Ac(a2-3)[GalNAc(b1-4)]Gal(b1-4)GlcNAc(b1-3)GalNAc", "how_it_was_run": "as §1"}, "[20]": {"biological_target": "Neu5Ac(a2-6)Gal(b1-3)GlcNAc(b1-3)[Gal(b1-4)GlcNAc(b1-6)]Gal(b1-4)Glc", "how_it_was_run": "as §1"}, "[21]": {"biological_target": "Neu5Ac(a2-6)Gal(b1-4)GlcNAc(b1-3)Gal(b1-4)GlcNAc(b1-3)Gal(b1-4)GlcNAc", "how_it_was_run": "as §1"}, "[22]": {"biological_target": "Neu5Ac(a2-6)Gal(b1-4)GlcNAc(b1-3)Gal(b1-4)GlcNAc(b1-3)Gal(b1-4)GlcNAc(b1-2)Man(a1-3)[Neu5Ac(a2-6)Gal(b1-4)GlcNAc(b1-3)Gal(b1-4)GlcNAc(b1-3)Gal(b1-4)GlcNAc(b1-2)Man(a1-6)]GalNAc", "how_it_was_run": "as §1"}, "[23]": {"biological_target": "Neu5Ac(a2-6)Gal(b1-4)GlcNAc(b1-3)Gal(b1-4)GlcNAc(b1-3)[Neu5Ac(a2-6)Gal(b1-4)GlcNAc(b1-3)Gal(b1-4)GlcNAc(b1-6)]GalNAc", "how_it_was_run": "as §1"}, "[24]": {"biological_target": "Neu5Ac(a2-6)Gal(b1-4)GlcNAc(b1-6)[Gal(b1-3)GlcNAc(b1-3)]Gal(b1-4)Glc", "how_it_was_run": "as §1"}, "[25]": {"biological_target": "Neu5Ac(a2-6)GalNAc(b1-4)GlcNAc", "how_it_was_run": "as §1"}, "[26]": {"biological_target": "Neu5Ac(a2-8)Neu5Ac(a2-3)Gal(b1-4)GlcNAc", "how_it_was_run": "as §1"}, "[27]": {"biological_target": "Neu5Ac(a2-8)Neu5Ac(a2-8)Neu5Ac", "how_it_was_run": "as §1"}, "[28]": {"biological_target": "Neu5Gc(a2-3)Gal(b1-4)GlcNAc(b1-3)Gal(b1-4)GlcNAc(b1-2)Man(a1-3)[Neu5Gc(a2-3)Gal(b1-4)GlcNAc(b1-3)Gal(b1-4)GlcNAc(b1-2)Man(a1-6)]Man(b1-4)GlcNAc(b1-4)GlcNAc", "how_it_was_run": "as §1"}}, "note": "The entries come from a sample that favours the strongest signals as a whole."}
{"binder": "B1", "values": [{"measurement": "glycan array binding signal (z-score)", "setting": "[1]", "result": -0.243}, {"measurement": "glycan array binding signal (z-score)", "setting": "[2]", "result": -0.002}, {"measurement": "glycan array binding signal (z-score)", "setting": "[3]", "result": 0.897}, {"measurement": "glycan array binding signal (z-score)", "setting": "[4]", "result": -0.401}, {"measurement": "glycan array binding signal (z-score)", "setting": "[5]", "result": 0.128}, {"measurement": "glycan array binding signal (z-score)", "setting": "[6]", "result": -0.196}, {"measurement": "glycan array binding signal (z-score)", "setting": "[7]", "result": 2.27}, {"measurement": "glycan array binding signal (z-score)", "setting": "[8]", "result": -0.356}, {"measurement": "glycan array binding signal (z-score)", "setting": "[9]", "result": -0.084}, {"measurement": "glycan array binding signal (z-score)", "setting": "[10]", "result": -0.331}, {"measurement": "glycan array binding signal (z-score)", "setting": "[11]", "result": -0.371}, {"measurement": "glycan array binding signal (z-score)", "setting": "[12]", "result": -0.196}, {"measurement": "glycan array binding signal (z-score)", "setting": "[13]", "result": -0.276}, {"measurement": "glycan array binding signal (z-score)", "setting": "[14]", "result": 0.46}, {"measurement": "glycan array binding signal (z-score)", "setting": "[15]", "result": -0.241}, {"measurement": "glycan array binding signal (z-score)", "setting": "[16]", "result": 0.522}, {"measurement": "glycan array binding signal (z-score)", "setting": "[17]", "result": -0.073}, {"measurement": "glycan array binding signal (z-score)", "setting": "[18]", "result": 0.362}, {"measurement": "glycan array binding signal (z-score)", "setting": "[19]", "result": -0.323}, {"measurement": "glycan array binding signal (z-score)", "setting": "[20]", "result": -0.324}, {"measurement": "glycan array binding signal (z-score)", "setting": "[21]", "result": 0.015}, {"measurement": "glycan array binding signal (z-score)", "setting": "[22]", "result": 0.405}, {"measurement": "glycan array binding signal (z-score)", "setting": "[23]", "result": 0.922}, {"measurement": "glycan array binding signal (z-score)", "setting": "[24]", "result": 1.24}, {"measurement": "glycan array binding signal (z-score)", "setting": "[25]", "result": -0.045}, {"measurement": "glycan array binding signal (z-score)", "setting": "[26]", "result": 0.25}, {"measurement": "glycan array binding signal (z-score)", "setting": "[27]", "result": -0.324}, {"measurement": "glycan array binding signal (z-score)", "setting": "[28]", "result": 20.7}]}
